# The list is not random: actives were taken first. Their share in the collection is about 14%.
# Pf growth 48h: P. falciparum growth inhibition at 48 hours (one generation); P. falciparum luciferase growth in erythrocytes, 48 h; Potency, µM (titrated, usually from 28.7 µM), for inactives: at the top dose activity change, negative = inhibition, actives largely listed as inhibitors; actives 5.9% (n = 310,000); AID 504832; note: potency is the fitted concentration of half-maximal effect
#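 In quantitative HTS format, infected erythrocytes bearing luciferase-reporter parasites were treated for a single generation at 37 C. Luminescence after adding detection reagent served as the growth measure.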
# FBPA Giardia inh: inhibitors of Giardia lamblia fructose-1,6-bisphosphate aldolase. A8B2U2. purified Giardia FBPA. Potency, µM (doses to about 59.6 µM), for inactives: at the highest dose activity, negative = inhibition, hits mostly inhibitors. actives 0.71% (n = 290,000); note: potency is the fitted concentration of half-maximal effect; nearly all actives have a fitted effect of over 55% in size
# Target sequence (A8B2U2 whole entry, looked up): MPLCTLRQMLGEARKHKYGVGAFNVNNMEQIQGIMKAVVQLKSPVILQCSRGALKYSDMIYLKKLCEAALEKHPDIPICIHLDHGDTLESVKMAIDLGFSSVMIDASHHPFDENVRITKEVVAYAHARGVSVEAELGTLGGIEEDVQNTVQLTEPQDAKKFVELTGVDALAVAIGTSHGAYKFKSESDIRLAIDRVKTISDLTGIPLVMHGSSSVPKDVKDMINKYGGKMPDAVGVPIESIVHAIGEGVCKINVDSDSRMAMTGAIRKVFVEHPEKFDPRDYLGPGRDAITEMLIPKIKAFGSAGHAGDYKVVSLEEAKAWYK
#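 Giardia FBPA (40 nM reagent) was preincubated 10 min at RT with compound (up to 57.5 uM final), then substrate plus GAPDH/TPI/NAD/arsenate coupling system with diaphorase/resazurin was added; resorufin fluorescence (525/598 nm) was read after 20 min.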
# HCMV inh: blocks human cytomegalovirus replication. actives 4.5% (n = 410,000). HFF cells, HCMV-luciferase reporter, 72 h; active compounds read low. activity change, negative = inhibition, % at 57.5 µM. AID 1259415; in the data active = activity change below about -60%; inconclusive = no clear call, values can overlap the other calls; inactive = above about -39%
#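 Screen run at 2 compound doses on HFFs infected with reporter HCMV, MOI 1 PFU/cell. Luciferase activity from cell lysates at 72 h post infection gave inhibition relative to buffer-only and Salinomycin wells.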
# Sm TGR inh: inhibitors of Schistosoma mansoni thioredoxin glutathione reductase; Q962Y6; purified TGR, DTNB reduction, TNB absorbance 405 nm; Potency, µM (highest dose often 114 µM), inactives show top-dose activity change, negative = inhibition, most hits filed as inhibitors; actives 3% (n = 360,000); note: potency is the fitted concentration of half-maximal effect; nearly all actives have a fitted effect of over 60% in size
#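 First, TGR (20 nM dispensed) and NADPH were mixed with compound. Second, a 15 min room-temperature incubation followed. Third, further NADPH and then DTNB were added to start the reaction. Finally, TNB absorbance was monitored kinetically.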
# Pf growth 96h: P. falciparum growth inhibition at 96 hours; Potency, µM (highest dose often 28.7 µM), for the others: at the highest dose activity change, negative = inhibition, most hits filed as inhibitors; P. falciparum luciferase reporter growth, 96 h; actives 6.9% (n = 320,000); note: potency is the fitted concentration of half-maximal effect
#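 Plates of compound plus infected erythrocytes (2% hematocrit, 0.05% parasitemia final) incubate 96 hours, 37 C, 5% CO2. Detection reagent added; reduced luminescence from the parasites' luciferase reporter flags inhibition.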
# An asterisk follows results filed as active; i = inactive; ? = inconclusive; nt = not tested or not shown; [ ] = dose if it differs, or a comment. Unless noted, calls come from the whole dose curve; as a rule, active = well fitted curve in the direction sought with a large enough effect; inconclusive = small, poorly fitted or top-dose-only effect, or another doubt; inactive = no such curve, though single readings can be large; an effect the other way counts as inactive or inconclusive. % is set by controls: 0 for no effect and ±100 for the full control effect.
SMILES,Pf growth 48h,FBPA Giardia inh,HCMV inh,Sm TGR inh,Pf growth 96h
O=C(NNC1CC(=O)N(c2ccc(Br)cc2)C1=O)c1cccs1 (centres undefined),16.3%,2.7%,-4.8,?,58.9%
COc1cc2c(cc1NC(=O)CN(C)Cc1nc3ccccc3c(=O)[nH]1)oc1ccccc12,5.22µM*,-0.7%,-14.5,-5.8%,?
CC(NC(=O)/C(=C/c1ccc(OC(F)F)cc1)c1ccccc1)c1ccccc1 (centres undefined),-18.6%,6.5%,-79.3*,8.1%,?
CC1CCN(CCCCOc2ccccc2-c2ccccc2)CC1,10.4µM*,?,?,1.4%,81.8%
Cc1ccc2c(c1)sc(-c1ccc(N(C)C)cc1)[n+]2C,0.0%,-15.9%,-95.6*,-0.8%,?
N#Cc1nc(NCC(F)F)nc(Nc2cc(F)cc(F)c2)n1,10.4µM*,nt,-37.8,-27.7%,?
COc1ccc(NCc2nn(CC(=O)c3ccc(Br)cc3)c3[n+]2CCCCC3)cc1,1.85µM*,-19.3%,-37.8,-13.7%,?
Cc1ccc(C(C(=O)NC2CCCCC2)N(CCCN2CCOCC2)C(=O)c2snc(C(N)=O)c2N)cc1 (centres undefined),-7.6%,0.6%,-26.6,-2.6%,?
CCC(=O)Nc1ccc(Cl)c(-c2nc3ccccc3[nH]2)c1,nt,nt,-15.6,-8.7%,nt
COc1cccc(-c2nc(CS(=O)CC(=O)NCc3ccccc3Cl)c(C)o2)c1 (centres undefined),nt,-0.6%,20.8,31.6µM*,-37.0%
COc1ccc(C)cc1NC(=O)c1cc2c(=O)n3cccc(C)c3nc2s1,nt,nt,-5.8,1.3%,nt
COc1ccccc1N1CCN(Cc2ccc(-c3ccccc3[N+](=O)[O-])o2)CC1,11.4%,-26.1%,54.7,25.1µM*,?
COc1ccc(N2CC(C(=O)Nc3nnc(SCCC4OCCO4)s3)CC2=O)cc1 (centres undefined),?,nt,-19.8,-21.0%,13.1µM*
c1ccc2c(c1)nc(Nc1ccc3c(c1)OCO3)c1nnnn12,10.4µM*,-3.8%,-77.7*,-0.3%,64.6%
CC(=O)N1CCc2cc(Br)cc(S(=O)(=O)CCC(=O)N3CCN(c4ccccc4Cl)CC3)c21,nt,nt,9.6,-14.2%,nt
CCN(CC)CCNc1oc(-c2ccccc2)nc1S(=O)(=O)c1ccccc1,nt,nt,-14.0,nt,nt
C[n+]1ccccc1/C=C/c1ccccc1Cl,1.47µM*,?,-78.5*,22.4µM*,?
COc1cc(O)c(C(CCN2CCCCC2)c2ccc3c(c2)OCO3)c(OC)c1 (centres undefined),0.928µM*,?,-3.9,-27.5%,0.465µM*
Cc1ccc(-c2csc(=Nc3cccnc3)n2CCCN2CCCC2=O)cc1C,?,0.4%,?,-22.5%,11.7µM*
CC(C(=O)Nc1ccccc1-c1ccccc1)N1CCN(C(=O)c2ccccc2)CC1 (centres undefined),?,0.8%,?,-8.9%,?
Clc1cccc(N2CCN(c3nc4ccccc4c4nc(-c5cccnc5)nn34)CC2)c1,nt,nt,-8.6,14.6%,nt
O=C(O)c1ccc(S(=O)(=O)N[C@H](Cc2ccccc2)C(=O)O)cc1,nt,0.4%,nt,nt,nt
N#Cc1ccc(NC(=O)COC(=O)CCc2nc3ccccc3c(=O)[nH]2)cc1,6.4%,0.4%,-17.8,-13.0%,26.9%
CCCn1c(SCC(=O)Nc2cccc(S(=O)(=O)NC3=NCCCCC3)c2)nc2ccccc2c1=O,8.28µM*,3.6%,-30.3,-0.7%,6.57µM*
CCOC(=O)c1c(-c2ccc(F)cc2)csc1NC(=O)C1CC=CCC1C(=O)O (centres undefined),-5.2%,21.0%,34.8,nt,1.7%
SMILES,Pf growth 48h,FBPA Giardia inh,HCMV inh,Sm TGR inh,Pf growth 96h
CCC(C)NC(=O)CCNS(=O)(=O)c1ccc(Br)cc1 (centres undefined),-9.2%,13.0%,-10.1,1.3%,7.38µM*
CC(C)(C)OC(=O)NCCCCCNC(=O)c1ncn2c1c(=O)[nH]c1ccccc12,nt,nt,-11.4,nt,nt
CC(C)(C)c1ccc(C(=O)NCCOc2ccccc2F)cc1,38.6%,1.3%,-69.5*,3.7%,?
COC(=O)C1=C(c2ccc(OCc3ccccc3)cc2)C[C@@H]2CC[C@H]1N2C(=O)NCc1ccc2c(c1)OCO2,nt,nt,-38.4,nt,nt
CCN1C(=O)[C@H]2[C@@H](c3ccc(-c4ccc(Cl)c(Cl)c4)c(OC)c3)N[C@@](C)(C(=O)OC)[C@H]2C1=O,2.08µM*,nt,-10.5,39.8µM*,0.928µM*
CCOC(=O)c1ccc(NC(=O)CC2Sc3ncnn3C2=O)cc1 (centres undefined),-16.9%,?,-29.1,1.58µM*,-29.5%
CC[C@H](C)[C@H](NC(=O)[C@H](C)NC(=O)[C@H](Cc1cnc[nH]1)NC(=O)[C@@H]1CCCN1C(=O)CNC(=O)[C@H](CC(C)C)NC(=O)[C@H](CC(C)C)NC(=O)[C@H](Cc1ccc(O)cc1)NC(=O)CNC(=O)[C@H](C)NC(=O)[C@H](CO)NC(=O)[C@H](CC(N)=O)NC(=O)[C@H](CC(C)C)NC(=O)[C@@H](NC(=O)[C@H](Cc1c[nH]c2ccccc12)NC(=O)CN)[C@@H](C)O)C(=O)O,nt,-0.2%,nt,nt,nt
CC1CCCCC1NC(=O)C1CCCN(S(=O)(=O)c2ccc(-n3cnnn3)cc2)C1 (centres undefined),-8.1%,-9.4%,-23.5,-13.5%,?
O=C(CSc1ccc([N+](=O)[O-])cn1)Nc1nccs1,?,nt,-32.7,-2.2%,?
O=C(CCN1C(=O)/C(=C\c2cccs2)SC1=S)Nc1ccccn1,?,-0.4%,-36.8,0.2%,-23.9%
COC(=O)c1cnc(SCC(=O)c2ccccc2)n1C,153.8%,6.0%,93.0,2.7%,345.9%
CNC(=S)N/N=C1\C(=O)c2cccc3cccc1c23,0.0%,-0.9%,-106.4*,-3.0%,?
CCCCNC(=O)CSc1nc2ccc(N3CCOCC3)cc2c(=O)n1Cc1ccc(OC)cc1,?,?,59.8,-1.3%,?
Fc1ccc(-c2cc(-c3ccccc3)c3c(n2)-c2cc(F)ccc2OC3)cc1,nt,nt,-2.6,5.0%,nt
CC1CC2C3CCC4=CC(=O)C=C[C@]4(C)[C@@]3(Cl)C(O)C[C@]2(C)C1(OC(=O)c1ccco1)C(=O)CCl (some centres undefined),nt,0.1%,nt,nt,nt
Cc1ccc(C)c(N2CCN(C(=O)Cn3ncc4c(=O)oc5ccccc5c43)CC2)c1,nt,nt,0.4,8.91µM*,nt
CC(C)(C(=O)NCc1ccccc1)n1cc(NC(=O)c2ccc3c(c2)OCO3)cn1,nt,nt,51.8,nt,nt
O=C(N/N=C/c1cc([N+](=O)[O-])ccc1O)c1cc(-c2ccccc2)nc2ccccc12,2.94µM*,?,-99.7*,-12.9%,-72.8%
Cc1nonc1NC(=O)OC1CCCCC1,?,2.0%,-7.7,7.3%,1.04µM*
COc1ccc(-c2onc(C)c2-c2cscn2)c(O)c1,?,-8.3%,6.7,5.3%,-28.5%
CC(=O)c1c(C)nc2ccccc2c1N,12.7%,0.7%,-23.4,-6.8%,nt
O=C(CSc1nnc(-c2ccco2)o1)c1ccc[nH]1,275.2%,-16.9%,-13.7,28.2µM*,i
CC(C)Nc1nc(NCCO)nc2ccccc12,nt,nt,-6.7,nt,nt

# Compound activity: PubChem, National Center for Advancing Translational Sciences (NCATS)
